This note sets out measurements from PubChem BioAssay AID435019 (Southern Research Specialized Biocontainment Screening …, 2010).

Screen size: about 2,300 compounds; about 1,200 (52%) were called active. How the calls were made is not given here. So high a share suggests a set chosen from earlier hits. Some of the results follow. Results with a measured potency or affinity are listed apart.

The assay can be described thus: mammalian cell cytotoxicity, dose response, cytotoxicity control for M. tuberculosis inhibitor project (AID 435019).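 Further: lower values mean fewer viable cells so more cytotoxicity.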 Conditions: cytotoxicity counter-screen; series mostly up to 40 µM. Background: A counterscreen serves to expose hits that act by an unwanted route or on another target.
As to `Cc1c(OCc2ccccc2)c(=O)ccn1Cc1ccc(Cl)cc1`, the call was inactive.

In the case of `CC(=O)N1C(Nc2ccc(Cl)cc2)CCN1c1ccccc1` (stereo not given), the result was inactive. The value for `Nc1ccc2c(c1)oc1ccccc12` was “inactive”; that for `Cc1ccc(-n2[nH]c(C)c(C=Nc3ccc(S(=O)(=O)Nc4nccs4)cc3)c2=O)c(C)c1` was “inactive”. Take `Cc1ccccc1C(=O)Nc1ccc(N(C)C)c2ccccc12`: the molecule was classed as inactive. The value for `N/C(=N\OC(=O)Nc1ccc(Cl)c(Cl)c1)c1ncc(C(F)(F)F)cc1Cl` was “inactive”; that for `CC(C)C(=O)N1CCC2(CC1)Oc1ccc(Cl)cc1C(=O)C21CC(c2ccccc2)=NO1` (stereo not given) was “inactive”. Take `COc1ccc(C(=O)OCC(=O)c2ccc(Br)s2)c(OC)c1`: the result was inactive. For the molecule `CCOC(=O)C1CCCc2c1[nH]c1c(C(N)=O)cccc21` (stereo not given), the outcome was inactive. With `O=C(OCc1ccccc1F)c1cnc(Cl)c(Cl)c1` the entry was “inactive”; with `O=C(OCc1ccc([N+](=O)[O-])cc1)c1cc2ccccc2oc1=O`, “inactive”; with `COc1ccccc1C1=NOC(COC(=O)c2ccc([N+](=O)[O-])cc2)C1` (stereo not given), “inactive”. With `CCCCS/C(N)=N/N=C/c1cc(C)ccc1O` the entry was “inactive”; with `Nc1ccc(Oc2ccc(F)cc2)nc1`, “inactive”.

For the molecule `CCOC(=O)c1cc(-c2cccc([N+](=O)[O-])c2)on1`, the molecule was classed as inactive. The value for `CNC(=S)Nc1ccc(N2CCN(c3ccc(C(F)(F)F)cn3)CC2)nc1` was “inactive”. For the molecule `CCCCCCC#Cc1ccc2c(c1)COc1c3ccccc3nn1-2`, the call was inactive. The value for `O=C(NC1CCCCCC1)c1ccccc1-c1ccccc1` was “inactive”; that for `COc1cc(N)c(Cl)cc1C(=O)N[C@H]1CCN(CCCOc2ccc(F)cc2)C[C@H]1OC` was “inactive”. For `N#CC(C(=O)Nc1ccccc1)=C1Nc2ccccc2N1`, the molecule was called inactive. With `Cc1ccccc1C(=O)Nc1ccccc1C(=O)NCC(C)C` the entry was “inactive”; with `CSc1nc2nc3c(c(=O)n2[nH]1)CCCC3`, “inactive”; with `c1ccc(CCNc2ncnc3c2cnn3-c2ccccc2)cc1`, “inactive”. The value for `CCSc1ncc(/C=N/Nc2ccccc2)n1C` was “inactive”; that for `CN1/C(=C\C(=O)C[n+]2ccc(C(=O)c3ccccc3)cc2)C(C)(C)c2ccccc21` was “inactive”; that for `CCCN(CC1CC1)C(=O)COC(=O)c1ccc2c(c1)C(=O)N(c1ccc(OCC)cc1)C2=O` was “inactive”.

For the molecule `CCOC(=O)c1ccc2c(c1)C(=O)N(C1CCCCC1)C2=O`, the outcome was inactive. Take `CN(C)C=Nc1ccc2nn(-c3ccccc3)nc2c1`: the call was inactive.

With `COC(=O)CSc1[nH]c2ccc(Br)cc2c1[N+](=O)[O-]`, the molecule was called inactive. The value for `CCOC(=O)c1csc(-c2snnc2C)n1` was “inactive”. Take `O=C(COC(=O)C1CC2CCCC(C1)C2=O)NNC(=O)c1ccccc1F` (stereo not given): the call was inactive. With `Cn1nnc(NC(=S)NC(=O)c2ccc(-c3ccc(Br)cc3)o2)n1` the entry was “inactive”; with `NC(=S)NNc1ccc(Cl)c(Cl)c1`, “inactive”; with `Nc1ccc(C(=O)OCCCc2nc3cc4ccccc4cc3[nH]2)cc1`, “inactive”.

Consider `CS(=O)(=O)c1ncc(Cl)c(C(=O)Nc2ccc(OC(F)F)cc2)n1`, for which the call was inactive. With `COCCOC(=O)c1ccc(NC(=O)COc2ccc([N+](=O)[O-])cc2)cc1` the entry was “inactive”; with `CC1CCN(C(=O)C2CCN(c3nnc(-n4cccc4)s3)CC2)CC1`, “inactive”; with `COCc1nnc(NC(=O)C2CC(=O)N(c3ccc(C)c(Cl)c3)C2)s1` (stereo not given), “inactive”. With `COc1ccc2c(c1)[C@@H]1[C@H](CO2)[C@H](c2ccccc2)[C@]2(C)C(=O)Nc3ccc(C)cc3C(=O)N12` the entry was “inactive”. As to `CCC(=O)c1coc2ccc(O)cc12`, the call was inactive. The value for `CCCCc1ccc(NC=C2C(=O)OC3(CCCCC3)OC2=O)cc1` was “inactive”. The value for `C#CCOC(=O)/C(=C/C=C/c1ccccc1)NC(=O)c1ccccc1` was “inactive”; that for `Cc1ccc(C(=O)N/C(=C/c2ccco2)C(=O)OCN2C(=O)c3ccccc3C2=O)cc1` was “inactive”. The value for `O=C(OCn1nnc2ccccc2c1=O)C1CCCCC1` was “inactive”; that for `CN1[C@@H]2CC[C@H]1CC(OC(=O)[C@H](CO)c1ccccc1)C2` (stereo not given in full) was “inactive”. `CC(=O)c1cccc(NC(=S)NC2CCCCCCC2)c1`: the molecule was called inactive. Take `Cc1[nH]nc2nc3c(c(OC(=O)c4ccccc4)c12)c(=O)n(C)c(=O)n3C`: the call was inactive.

For the molecule `Cc1cc(/C=C(/C#N)c2cccc(F)c2)c(C)n1-c1cccnc1`, the molecule was called inactive.

As for `N#Cc1cccc(NC(=O)N2CCC(c3nc4c(nnn4Cc4cccc(Cl)c4)c(=O)[nH]3)CC2)c1`, the result was inactive. The value for `CCOC(=O)c1ccc(Oc2nc(NC(C)(C)C)nc(N(C)C)n2)cc1` was “inactive”.

With `CN(C)S(=O)(=O)c1cccc(NC(=O)CCc2nc3sc4c(c3c(=O)[nH]2)CCCC4)c1`, the molecule was called inactive. As for `Cc1cc(OCc2nc3ccccc3s2)ccc1N`, the call was inactive. With `CCCC(=O)OCCNc1cc(SCCC(=O)OC)c2nonc2c1[N+](=O)[O-]` the entry was “inactive”; with `CCOC(=O)c1nn(-c2ccc(C)c(C)c2)cc1O`, “inactive”; with `CCn1cc(Br)c(C(=O)Nc2ccc(C(=O)OC(C)C)cc2)n1`, “inactive”.

For the molecule `C=CC[N@@+]12CC[C@]34c5ccccc5N5/C=C6\C7N(/C=C(\C53)[C@@H](C[C@@H]41)/C(=C/CO)C2)c1ccccc1[C@@]71CC[N@@+]2(CC=C)C/C(=C\CO)[C@@H]6C[C@@H]12` (stereo not given in full), the molecule was called inactive. In the case of `Cc1cccc(C(=O)OCC(=O)N2CCc3ccccc3C2)c1O`, the result was inactive. With `CC(C)c1ccc2[nH]c(O)c(N=NC(=O)c3ccc(CSc4nncn4C)cc3)c2c1` the entry was “inactive”; with `COC(=O)N/N=C/c1c[n+]([O-])c2ccccc2[n+]1[O-]`, “inactive”. With `N[C@@H](CCl)C(=O)O` the entry was “inactive”. The value for `Cc1ccc(NC(=O)C2=C(O)CCn3c2nc2ccccc23)cc1` was “inactive”. `O=C(CSc1nc2ccccc2c(=O)[nH]1)NCc1ccc(Cl)cc1`: the molecule was classed as inactive. With `CC(C)NC(=O)c1onc(CSc2ccc(F)c(F)c2)c1C(=O)O`, the outcome was inactive. With `Cc1ccc(-c2noc(-c3cc4ccccc4oc3=O)n2)cc1` the entry was “inactive”. With `CCN(Cc1ccncc1)Cc1nc(-c2ccc(C(=O)OC)cc2)no1` the entry was “inactive”; with `COc1ccc(-c2oc3cccnc3c2/C=C/c2ccc(OC)c(OC)c2)cc1`, “inactive”; with `O=C(NCC1CC1)c1cc([N+](=O)[O-])cc([N+](=O)[O-])c1`, “inactive”. The value for `CCOc1cc(C=O)cc(N=Nc2cccc([N+](=O)[O-])c2)c1O` was “inactive”. As to `N/C(=N\OC(=O)CCC1CCCC1)c1cccc([N+](=O)[O-])c1`, the call was inactive.

`CCOC(=O)c1ccc(N=Cc2c(O)c3ccccc3oc2=O)cc1`: the call was inactive. In the case of `CCOC(=O)/C(=N\Nc1ccc(Br)cc1)N1CC(C)OC(C)C1` (stereo not given), the outcome was inactive. The value for `CC(OC(=O)CCN=C1NS(=O)(=O)c2ccccc21)C(=O)Nc1ccc(F)c(F)c1F` (stereo not given) was “inactive”; that for `CC(C)(C)c1ccc(OCCC(=O)OCC(=O)NC(=O)NC2CCCC2)cc1` was “inactive”. The value for `Nc1cnccc1C(=O)O` was “inactive”. The value for `O=C1CC(Nc2ccc3ccccc3c2)C(=O)N1Cc1ccccc1` (stereo not given) was “inactive”.

As to `Cc1c(C(=O)Oc2cccc3ccccc23)cnn1-c1ccccc1`, the result was inactive. The value for `CC(=NCc1ccc2c(c1)OCO2)C1=C(O)c2ccccc2C1=O` was “inactive”; that for `CCOC(=O)C1=C(C)Nc2nc(SCC(=O)OC)nn2C1c1cc(F)cc(F)c1` (stereo not given) was “inactive”; that for `CC(=O)Oc1ccc(/C=N\NC(=O)c2cc3c(ccc4ccccc43)o2)cc1` was “inactive”. On to `COc1ccc(NC(=O)ON=C2c3ccccc3-c3ccccc32)cc1`, for which the molecule was classed as inactive.

`COC(=O)Cc1ccc(NC(=S)Nc2ccccn2)cc1`: the outcome was inactive. On to `Nc1ccc(N=Nc2ccccc2)c2cccnc12`, for which the call was inactive. As for `O=C(Nc1cccc(C(F)(F)F)c1)c1ccc2nc(-c3ccco3)c(-c3ccco3)nc2c1`, the molecule was called inactive. Take `Nc1cccc(-c2cc3ccccc3oc2=O)c1`: the molecule was classed as inactive. With `CCOC(=O)c1sc(C)c2c(=O)n(CC(=O)c3ccc(Br)cc3)nnc12` the entry was “inactive”; with `NC(N)=Nc1nc(-c2ccccc2)c2ccccc2n1`, “inactive”.

Consider `CCOC(=O)Cn1nc(-c2ccccc2)nc1-c1ccccc1`, for which the molecule was called inactive. In the case of `CCOC(=O)c1ccc(N=Cc2nc3ccccc3n2C)cc1`, the outcome was inactive.

Take `CCOc1cc(/C=N/Nc2nc(Nc3ccccc3)nc(N3CCCCC3)n2)ccc1OCC(=O)O`: the result was inactive. On to `COC(=O)[C@@H](NC(=O)c1cc(COc2cncc(Cl)c2)on1)c1ccccc1`, for which the outcome was inactive. The value for `O=C(N/N=C\c1ccc[nH]1)c1cncc(Br)c1` was “inactive”; that for `O=C(O)C1CC=CCC1C(=O)NNc1ccccc1` (stereo not given) was “inactive”; that for `O=c1oc2ccccc2c(Nc2ccccc2O)c1[N+](=O)[O-]` was “inactive”. With `COc1ccc(NC(=O)C2C3C=CC(O3)C2C(=O)NCc2cccnc2)cc1` (stereo not given) the entry was “inactive”. Consider `CCCC(O)(CCC)C(=O)NNc1ccc(C)cc1`, for which the molecule was classed as inactive. With `CCc1nnc(NC(=O)CN2CCN(c3nc(-c4ccccc4)cs3)CC2)s1` the entry was “inactive”.

For `c1ccc2nc(-c3ccc(-n4ccnc4)cc3)ccc2c1`, the molecule was classed as inactive.

Regarding `CCOC(=O)c1c(-c2ccc(OC)cc2)csc1NC(=O)CNCc1ccco1`, the call was inactive. The value for `CCCCOc1ccc(C(=O)Oc2ccc(C)nc2)cc1` was “inactive”; that for `O=c1[nH][nH]cc1C=Nc1ccc(Oc2ccccc2)cc1` was “inactive”; that for `CN(c1ccccc1)S(=O)(=O)c1cccc(C(=O)NCc2ccccc2CN2CCCC2)c1` was “inactive”. For `CN1C(=O)N(C)c2ccc(C=O)c3cccc1c23`, the outcome was inactive. As to `COc1cc2[nH]c(Cl)c([N+](=O)[O-])c2cc1OC`, the result was inactive.

Consider `Cc1ccc(C)c(NC(CC(=O)c2ccccc2)C(=O)OCC(=O)c2cccs2)c1` (stereo not given), for which the molecule was classed as inactive. The value for `CCOc1ccc(NCc2cccn2-c2nnc(N3CCC(C(=O)NCCCN4C(C)CCCC4C)CC3)s2)cc1` (stereo not given) was “inactive”.

On to `O=C(CSc1nnc(-c2cccs2)o1)NCC1CN(Cc2ccccc2)CCO1` (stereo not given), for which the call was inactive. Consider `Nc1cc(=O)[nH]c(SCc2csc(-c3ccccc3)n2)n1`, for which the molecule was called inactive. With `CCCOc1cccc(C(=O)NC(=S)Nc2ccc(N3CCN(C)CC3)cc2)c1` the entry was “inactive”; with `CCOC(=O)c1cc(-c2ccc(N3CCOCC3)cc2)nn1-c1ccccc1`, “inactive”.

On to `CCOC(=O)CNC(=O)C(Cc1ccccc1)NC(=O)OCc1ccccc1` (stereo not given), for which the molecule was called inactive.
